About 83,000 compounds went through this panel and 20% of them were active in at least one assay; those are over-represented in the sample as a whole.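 Percent growth is the endpoint: 0 to 100 indicates growth inhibition (40 means 60% inhibition), 0 means no net growth, and negative values indicate cell death.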 Active and inactive are the calls of the source. Rule for the calls: active = growth percent below 10; inactive = the rest.

The subject of the experiment is SF-295 CNS. In words: NCI-60 one-dose screen, 48 h (100 = growth as untreated, 0 = no growth, -100 = all killed). Particulars: 10 µM unless noted.
For the molecule `OC(c1ccccc1)c1nnc(SCc2ccccc2)n1Cc1ccccc1` (centres undefined), the growth was 83.4% (inactive).

Take `COc1ccc(-n2c(C(O)c3ccccc3)nn(CN3CCOCC3)c2=S)cc1` (centres undefined): the growth is 79.7% (inactive).

Consider `CN(O)c1nc(N(C)O)nc(N2CCOCC2)n1`, for which the growth is -30.2% (active).

On to `Cn1c2c(c(=O)[nH]c1=O)NC1=C(C(=O)c3ccccc31)C1(C=C(O)c3ccccc31)N2` (centres undefined), for which the growth was 135% (inactive).

`CC/C=C\C[C@H](O)C/C=C1/C(=O)C=C[C@@H]1C/C=C\CCCC(=O)OCCS(=O)(=O)c1ccccc1`: the growth is 100% (inactive).

Regarding `COc1ccc(C2Nc3ncnc(N)c3N=C3c4ccccc4C(=O)C32)cc1` (centres undefined), the growth is 96.9% (inactive).

On to `COC(=O)/C(=C\c1c(-c2ccccc2)[nH]c2ccccc12)S(C)(=O)=O`, for which the growth is 32% (inactive).

Consider `COc1ccc(-c2nsc3c2NC(=O)CC3c2ccsc2)cc1` (centres undefined), for which the growth was 2.29% (active).

Take `COC(=O)/C(=C\c1c(C)[nH]c2ccccc12)S(=O)(=O)c1ccccc1`: the growth was 16.6% (inactive).

With `COc1cccc(C(=O)Cn2cc(/C=C(\C#N)S(=O)(=O)c3ccccc3)c3ccccc32)c1`, the growth was 88.8% (inactive).

`CC(=O)O[C@@H]1/C=C/C(=O)N[C@@H](C)CCC/C=C/[C@@H]2CCC[C@H]21`: the growth is 98.6% (inactive).

Turning to `O=C1/C=C/[C@@H](O)[C@@H]2C[C@@H](O)C[C@H]2/C=C/CCCCO1`, the growth was 21.9% (inactive).

Turning to `O=C(NN1C(=O)CSC1c1ccc(Cl)cc1)c1[nH]c2ccc(F)cc2c1-c1ccccc1` (centres undefined), the growth is 8.34% (active).

As for `CSc1nc2c(c(=O)n1C)N=C1c3ccccc3C(=O)C1C(c1ccccc1)N2` (centres undefined), the growth is -10.6% (active).

The values above are taken from PubChem BioAssay (NCI).
